We go through 40 compounds from PubChem BioAssay (NCATS).

“And” between values parts separate entries of the source, which are not always exact repeats. Identical values can stand only once. Results filed as inconclusive are left out. The source made the active and inactive calls. Calls follow the shape of the dose curve; as a rule, active = well fitted cell-killing curve with a large enough effect; inconclusive = small, poorly fitted or top-dose-only effect; inactive = flat fitted curve, though single readings scatter.
Potency is read from the fitted curve at half-maximal effect.

One experiment in a line: Cellular viability qHTS for adrenocortical cancer (ACC) cell line SW-13 (AID 1963989). Also: nearly all actives have a fitted effect of over 65% in size.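 As to activity (max response): cells grown in serum-free medium with ITS supplement; % is scaled to controls: 0 for no effect and ±100 for the full control effect.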 To be noted: SW-13 ACC cells viability, CellTiter-Glo, 48 h; activity (max response): hits give low values. In outline: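 48 h treatment, SW-13 in ITS/DMEM serum-free; doses up to 46 uM; readout CellTiter-Glo luminescence; curve fit four-parameter logistic.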
On to `Cc1[nH]c(/C=C2\C(=O)Nc3ccc(S(=O)(=O)N(C)c4cccc(Cl)c4)cc32)c(C)c1C(=O)N1CCN(C)CC1`, for which the Potency was 17.8 µM (active).

In the case of `C[C@@H]1N=C(N)NC(N(C)C)=N1`, the activity (max response) is -4.04% (inactive).

Consider `O=S(=O)(O)c1cc(I)c(O)c2ncccc12`, for which the activity (max response) is 0.547% (inactive).

On to `C=CC(=O)N1CCC[C@@H](n2nc(-c3ccc(Oc4ccccc4)cc3)c3c(N)ncnc32)C1`, for which the activity (max response) was 5.79% (inactive).

On to `COc1cccc2c1C(=O)c1c(O)c3c(c(O)c1C2=O)C[C@@](O)(C(=O)CO)C[C@@H]3O[C@H]1C[C@H](N)[C@H](O[C@@H]2CCCCO2)[C@H](C)O1`, for which the Potency was 0.731 µM (active).

As to `COc1ccc2c(c1)[C@]1(C[C@H]1c1ccc3c(/C=C/c4ccc(CN5C[C@@H](C)O[C@@H](C)C5)cc4)n[nH]c3c1)C(=O)N2`, the Potency was 14.1 µM (active).

In the case of `CCN1C(=O)CNc2ncc(-c3ccc(-c4ncn[nH]4)nc3C)nc21`, the Potency was 8.91 µM (active).

On to `Nc1ncnc2c1ncn2[C@@H]1O[C@H](CO)C[C@H]1O`, for which the activity (max response) was -9.5% (inactive).

With `CO[C@@]1(NC(=O)C(C(=O)O)c2ccc(O)cc2)C(=O)N2C(C(=O)O)=C(CSc3nnnn3C)CO[C@@H]21` (stereo not given in full), the activity (max response) is 13.4% (inactive).

As to `NS(=O)(=O)c1cc2c(cc1C(F)(F)F)NCNS2(=O)=O`, the activity (max response) was -4.83% (inactive).

Take `CC1=C(C(=O)O)N2C(=O)[C@@H](NC(=O)[C@H](N)c3ccc(O)cc3)[C@H]2SC1`: the activity (max response) was 8.09% (inactive).

With `Nc1ccc(C(=O)OCC(O)CO)cc1` (stereo not given), the activity (max response) was 13.4% (inactive).

For `NCCCC[C@H](N[C@@H](CCc1ccccc1)C(=O)O)C(=O)N1CCC[C@H]1C(=O)O`, the activity (max response) was 4.67% (inactive).

Turning to `C#C[C@]1(O)CC[C@H]2[C@@H]3[C@H](C)CC4=C(CCC(=O)C4)[C@H]3CC[C@@]21C`, the activity (max response) is -17.1% (inactive).

`Nc1ccc(O)c([N+](=O)[O-])c1`: the activity (max response) is 0.787% (inactive).

Consider `CC1(C)S[C@H]2[C@H](NC(=O)[C@@H](N)c3ccc(O)cc3)C(=O)N2[C@H]1C(=O)O`, for which the activity (max response) is 7.49% (inactive).

For `NS(=O)(=O)c1cc2c(cc1Cl)NC(CC1CCCC1)NS2(=O)=O` (stereo not given), the activity (max response) is 10.5% (inactive).

In the case of `Cc1cccc(C)c1NC(=O)c1ccc(N)cc1`, the activity (max response) was 6.32% (inactive).

`O=C(O)CNC(=O)c1nc(Cl)c2ccccc2c1O`: the activity (max response) was 8.31% (inactive).

For the compound `C=C[C@H]1CN2CC[C@H]1C[C@@H]2[C@@H](O)c1ccnc2ccc(OC)cc12`, the activity (max response) was 6.85% (inactive).

As for `CCCCCN(CCCCC)C(=O)C(CCC(=O)O)NC(=O)c1ccc(Cl)c(Cl)c1` (stereo not given), the activity (max response) was 5.36% (inactive).

With `CC(C)N(CCCNC(=O)Nc1ccc(C(C)(C)C)cc1)C[C@H]1O[C@@H](n2cc(Br)c3c(N)ncnc32)[C@H](O)[C@@H]1O`, the Potency was 28.2 µM (active).

On to `Cc1[nH]c2ccccc2c1CCNCc1ccc(/C=C/C(=O)NO)cc1`, for which the Potency was 0.251 µM (active).

Regarding `Oc1ccccc1`, the activity (max response) is 8.68% (inactive).

In the case of `Nc1c(NC/C=C\COc2cc(CN3CCCCC3)ccn2)c(=O)c1=O`, the activity (max response) was 4.55% (inactive).

Regarding `CC(C)NCC(O)COc1cccc2[nH]ccc12` (stereo not given), the activity (max response) is -13.8% (inactive).

Regarding `c1ccc2sc(SSc3nc4ccccc4s3)nc2c1`, the activity (max response) was -16.2% (inactive).

For the compound `O=C(O)CCCC[C@@H]1SC[C@@H]2NC(=O)N[C@@H]21`, the activity (max response) is -0.523% (inactive).

`COc1ccc(-c2cc(=O)c3c(O)cc(O[C@@H]4O[C@H](CO[C@@H]5O[C@@H](C)[C@H](O)[C@@H](O)[C@H]5O)[C@@H](O)[C@H](O)[C@H]4O)cc3o2)cc1O`: the activity (max response) was -2.14% (inactive) and 4.75% (inactive).

Take `CCC(C)(CN(C)C)OC(=O)c1ccccc1` (stereo not given): the activity (max response) was -1.44% (inactive).

With `CCN(CC)CCOC(=O)C(c1ccccc1)C1CCCCC1` (stereo not given), the activity (max response) is 12.1% (inactive).

Take `CCCCCCCCCCCCCCCCOCCCOP(=O)(O)COC(CO)Cn1ccc(N)nc1=O` (stereo not given): the activity (max response) is -4.49% (inactive).

Regarding `CC(=O)Nc1ccc(O)cc1`, the activity (max response) is -6.94% (inactive) and -15.1% (inactive).

In the case of `CCCN1CCCC[C@H]1C(=O)Nc1c(C)cccc1C`, the activity (max response) is 4.43% (inactive).

Consider `CC(=O)N[C@H]1CSSC[C@@H](C(N)=O)NC(=O)[C@H](C(C)C)NC(=O)[C@H](C)NC(=O)[C@H](Cc2cnc[nH]2)NC1=O`, for which the activity (max response) is -0.986% (inactive).

In the case of `CCCCOc1cc(C(=O)OCCN(CC)CC)ccc1N`, the activity (max response) was -10.3% (inactive).

As for `C[C@H]1NCc2cc(-c3ccc4c(=O)c(C(=O)O)cn(C5CC5)c4c3OC(F)F)ccc21`, the activity (max response) is -8.27% (inactive).

For `C=CC(=O)N1CCC[C@H](n2c(=O)n(-c3ccc(Oc4ccccc4)cc3)c3c(N)ncnc32)C1`, the Potency is 3.98 µM (active).

Regarding `O=C([O-])C[O-].[Pt+2]`, the activity (max response) is -1.3% (inactive).

Take `NC12CC3CC(CC(C3)C1)C2`: the activity (max response) is 13.7% (inactive) and -1.26% (inactive).

The next experiment can be described thus: Cellular viability qHTS for adrenocortical cancer (ACC) cell line NCI-H295R (AID 1963990). Also: nearly all actives have a fitted effect of over 60% in size.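 As to activity change, negative = viability loss: 0% = DMSO only wells and -100% = full killing with cytotoxic reference compound.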 To be noted: CellTiter-Glo ATP luminescence, 48 h; series mostly up to 46.1 µM; activity change, negative = viability loss: at the top concentration. In outline:
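Compound titrations (up to 46 uM final) are applied to NCI-H295R cultures for 48 h at 37C. Viable cell number is estimated by CellTiter-Glo signal, normalised to DMSO and doxorubicin controls.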
Turning to `Cc1[nH]c(/C=C2\C(=O)Nc3ccc(S(=O)(=O)N(C)c4cccc(Cl)c4)cc32)c(C)c1C(=O)N1CCN(C)CC1`, the Potency was 14.1 µM (active).

Consider `C[C@@H]1N=C(N)NC(N(C)C)=N1`, for which the “activity change, negative = viability loss” value is 10.5% (inactive).

Consider `O=S(=O)(O)c1cc(I)c(O)c2ncccc12`, for which the “activity change, negative = viability loss” value is 7.85% (inactive).

Regarding `C=CC(=O)N1CCC[C@@H](n2nc(-c3ccc(Oc4ccccc4)cc3)c3c(N)ncnc32)C1`, the “activity change, negative = viability loss” value was -1.95% (inactive).

For `COc1cccc2c1C(=O)c1c(O)c3c(c(O)c1C2=O)C[C@@](O)(C(=O)CO)C[C@@H]3O[C@H]1C[C@H](N)[C@H](O[C@@H]2CCCCO2)[C@H](C)O1`, the Potency is 3.66 µM (active).

Take `COc1ccc2c(c1)[C@]1(C[C@H]1c1ccc3c(/C=C/c4ccc(CN5C[C@@H](C)O[C@@H](C)C5)cc4)n[nH]c3c1)C(=O)N2`: the Potency is 6.31 µM (active).

On to `CCN1C(=O)CNc2ncc(-c3ccc(-c4ncn[nH]4)nc3C)nc21`, for which the Potency is 10 µM (active).

For the compound `Nc1ncnc2c1ncn2[C@@H]1O[C@H](CO)C[C@H]1O`, the Potency was 15.8 µM (active).

`CO[C@@]1(NC(=O)C(C(=O)O)c2ccc(O)cc2)C(=O)N2C(C(=O)O)=C(CSc3nnnn3C)CO[C@@H]21` (stereo not given in full): the “activity change, negative = viability loss” value is -1.35% (inactive).

On to `NS(=O)(=O)c1cc2c(cc1C(F)(F)F)NCNS2(=O)=O`, for which the “activity change, negative = viability loss” value is -3.77% (inactive).

On to `CC1=C(C(=O)O)N2C(=O)[C@@H](NC(=O)[C@H](N)c3ccc(O)cc3)[C@H]2SC1`, for which the “activity change, negative = viability loss” value was -20.5% (inactive).

Turning to `Nc1ccc(C(=O)OCC(O)CO)cc1` (stereo not given), the “activity change, negative = viability loss” value was -2.29% (inactive).

As for `NCCCC[C@H](N[C@@H](CCc1ccccc1)C(=O)O)C(=O)N1CCC[C@H]1C(=O)O`, the “activity change, negative = viability loss” value is -25.3% (inactive).

`C#C[C@]1(O)CC[C@H]2[C@@H]3[C@H](C)CC4=C(CCC(=O)C4)[C@H]3CC[C@@]21C`: the “activity change, negative = viability loss” value is -5% (inactive).

For the compound `Nc1ccc(O)c([N+](=O)[O-])c1`, the “activity change, negative = viability loss” value was 4.76% [at 92.7 µM] (inactive).

For `CC1(C)S[C@H]2[C@H](NC(=O)[C@@H](N)c3ccc(O)cc3)C(=O)N2[C@H]1C(=O)O`, the “activity change, negative = viability loss” value is -2.56% (inactive).

`NS(=O)(=O)c1cc2c(cc1Cl)NC(CC1CCCC1)NS2(=O)=O` (stereo not given): the “activity change, negative = viability loss” value is -11.8% (inactive).

`Cc1cccc(C)c1NC(=O)c1ccc(N)cc1`: the “activity change, negative = viability loss” value is -11.8% (inactive).

With `O=C(O)CNC(=O)c1nc(Cl)c2ccccc2c1O`, the “activity change, negative = viability loss” value is 2.72% (inactive).

For `C=C[C@H]1CN2CC[C@H]1C[C@@H]2[C@@H](O)c1ccnc2ccc(OC)cc12`, the “activity change, negative = viability loss” value was 6.47% (inactive).

In the case of `CCCCCN(CCCCC)C(=O)C(CCC(=O)O)NC(=O)c1ccc(Cl)c(Cl)c1` (stereo not given), the “activity change, negative = viability loss” value was 0.154% (inactive).

As for `CC(C)N(CCCNC(=O)Nc1ccc(C(C)(C)C)cc1)C[C@H]1O[C@@H](n2cc(Br)c3c(N)ncnc32)[C@H](O)[C@@H]1O`, the Potency is 25.1 µM (active).

For `Cc1[nH]c2ccccc2c1CCNCc1ccc(/C=C/C(=O)NO)cc1`, the Potency is 0.112 µM (active).

`Oc1ccccc1`: the “activity change, negative = viability loss” value was -9.67% (inactive).

As for `Nc1c(NC/C=C\COc2cc(CN3CCCCC3)ccn2)c(=O)c1=O`, the “activity change, negative = viability loss” value is 9.39% [at 20 µM] (inactive).

With `CC(C)NCC(O)COc1cccc2[nH]ccc12` (stereo not given), the “activity change, negative = viability loss” value is -4.84% (inactive).

With `c1ccc2sc(SSc3nc4ccccc4s3)nc2c1`, the “activity change, negative = viability loss” value is 8.38% [at 20 µM] (inactive).

For `O=C(O)CCCC[C@@H]1SC[C@@H]2NC(=O)N[C@@H]21`, the “activity change, negative = viability loss” value is -23.2% (inactive).

As to `COc1ccc(-c2cc(=O)c3c(O)cc(O[C@@H]4O[C@H](CO[C@@H]5O[C@@H](C)[C@H](O)[C@@H](O)[C@H]5O)[C@@H](O)[C@H](O)[C@H]4O)cc3o2)cc1O`, the Potency entry was “inactive”.

For the compound `CCC(C)(CN(C)C)OC(=O)c1ccccc1` (stereo not given), the “activity change, negative = viability loss” value was -13.9% (inactive).

In the case of `CCN(CC)CCOC(=O)C(c1ccccc1)C1CCCCC1` (stereo not given), the “activity change, negative = viability loss” value was -21.8% (inactive).

Regarding `CCCCCCCCCCCCCCCCOCCCOP(=O)(O)COC(CO)Cn1ccc(N)nc1=O` (stereo not given), the “activity change, negative = viability loss” value was -24% (inactive).

Turning to `CC(=O)Nc1ccc(O)cc1`, the Potency entry was “inactive”.

With `CCCN1CCCC[C@H]1C(=O)Nc1c(C)cccc1C`, the “activity change, negative = viability loss” value was 0.483% (inactive).

`CC(=O)N[C@H]1CSSC[C@@H](C(N)=O)NC(=O)[C@H](C(C)C)NC(=O)[C@H](C)NC(=O)[C@H](Cc2cnc[nH]2)NC1=O`: the “activity change, negative = viability loss” value was -14.5% (inactive).

With `CCCCOc1cc(C(=O)OCCN(CC)CC)ccc1N`, the “activity change, negative = viability loss” value was -19.5% (inactive).

Consider `C[C@H]1NCc2cc(-c3ccc4c(=O)c(C(=O)O)cn(C5CC5)c4c3OC(F)F)ccc21`, for which the “activity change, negative = viability loss” value was -2.76% [at 20 µM] (inactive).

`C=CC(=O)N1CCC[C@H](n2c(=O)n(-c3ccc(Oc4ccccc4)cc3)c3c(N)ncnc32)C1`: the Potency was 8.91 µM (active).

Consider `O=C([O-])C[O-].[Pt+2]`, for which the “activity change, negative = viability loss” value was 1.04% (inactive).

For the compound `NC12CC3CC(CC(C3)C1)C2`, the Potency result is “inactive”.
